Sampled rows, rich in hits. Any-hit rate of the full collection: about 2.4%.
D2 PAM-1: positive allosteric modulators of human D2 dopamine receptor | P14416 | 0.34% of 340,000 active | potentiation, % at 10 µM | HEK293 T-REx D2, calcium flux, EC20 dopamine potentiation;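 active = potentiation over 3 SD above the plate norm, cut at about 30% in these data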; also: 0% is about no effect
Target sequence (P14416 whole entry, looked up): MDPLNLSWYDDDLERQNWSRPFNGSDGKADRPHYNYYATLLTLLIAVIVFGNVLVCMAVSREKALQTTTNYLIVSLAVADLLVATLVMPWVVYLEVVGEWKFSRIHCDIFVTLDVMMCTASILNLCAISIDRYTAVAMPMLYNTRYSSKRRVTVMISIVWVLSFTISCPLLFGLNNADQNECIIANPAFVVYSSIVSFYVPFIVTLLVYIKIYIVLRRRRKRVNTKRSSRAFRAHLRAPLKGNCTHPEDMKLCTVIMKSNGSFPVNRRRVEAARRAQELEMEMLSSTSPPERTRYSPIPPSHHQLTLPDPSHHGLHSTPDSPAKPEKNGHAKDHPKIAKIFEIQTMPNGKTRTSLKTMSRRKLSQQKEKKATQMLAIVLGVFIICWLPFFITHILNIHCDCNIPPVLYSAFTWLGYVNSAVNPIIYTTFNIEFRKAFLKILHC
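Calcium flux readout, no-wash dye, 1 read/s. Inducible HEK293 Trex D2 line, overnight 30 C. Compound alone 180 s (agonist flags), then EC20 dopamine, another 180 s to score potentiation.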
D2 antagonist: antagonists of human D2 dopamine receptor; HEK293 TREx D2 cells, calcium flux, dopamine EC80; inhibition, % at 10 µM; 2% of 340,000 active; in the data active = inhibition above about 30%; inactive = below that, where a call was filed; also: 0% is about no effect
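HEK293 T-REx D2 cells, tet-induced, calcium dye no-wash. Cpd pintool add, 180 s kinetic, then EC80 DA, 180 s kinetic. Ca flux read.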
D2 ag-1: agonists of human D2 dopamine receptor (beta-arrestin) | 0.084% of 360,000 active | AID 624465 | P14416 | activation, % (concentration not given with the values) | DiscoveRx PathHunter D2 beta-arrestin, luminescence, 90 min; 100% = 57 uM dopamine signal; in the data active = activation above about 40%
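Agonist mode: compounds alone added to overnight-plated D2 PathHunter cells for 90 min at 37 C, with 57 uM final dopamine (EC100) defining full response. Beta-arrestin recruitment detected by chemiluminescent reagent, read after 1 h at ambient temperature.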
D2 PAM-2: potentiates the human D2 dopamine receptor allosterically; DiscoveRx D2 beta-arrestin cells, luminescence, 90 min; 100% = 57 uM dopamine signal; potentiation, % (no concentration beside the values); 0.23% of 360,000 active; AID 624464; in the data active = potentiation above about 50%
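D2 cells co-treated with compound plus 50 nM dopamine (EC20) for 90 min at 37 deg C to detect potentiation. Beta-arrestin recruitment was read as enzyme-fragment luminescence after 1 h at ambient temperature. Full response was set by 57 uM dopamine.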
D2 ag-2: agonists of human D2 dopamine receptor; HEK293 T-REx D2 cells, calcium flux agonist mode; 0.53% of 340,000 active; P14416; AID 485358; activation, % at 2 µM;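 active = activation over 3 SD above normal in the single-dose calcium agonist read, cut at about 30% in these data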; also: 0% is about no effect
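In this primary screen, compounds producing a positive calcium signal within 180 s of addition to tetracycline-induced, force-coupled HEK293 Trex D2 cells are flagged; cells are dye-loaded with a no-wash calcium kit beforehand.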
* marks the source's active call; other numbers are inactive results; / = no result shown; ! = not active in a repeat.

SMILES	D2 PAM-1	D2 antagonist	D2 ag-1	D2 PAM-2	D2 ag-2
CCOC(=O)CC1C(=O)NCCN1c1nc2ccc(C)cn2c(=O)c1/C=C1\SC(=S)N(CC(C)C)C1=O (stereo not given)	-11.7	14.2	-4.1	-4.1	104.2*
COc1ccc(NC(=O)C2CCCN(c3c4c(nc5ncnn35)CCC4)C2)cc1 (stereo not given)	8.8	-7.3	-1.7	-5.4	0.4
CCCCNC(=S)N/N=C/c1ccc(C#N)cc1	9.6	39.3*	2.9	9.3	-3.4
CC(=O)Nc1ccc(NC(=O)c2cc3c(=O)n(Cc4cccnc4)ccc3nc2C)cc1	13.8	/	/	/	0.4
Cc1ccc(NC(=O)CN2CCC(NC(=O)c3cccc(F)c3)CC2)cc1C	-3.2	5.9	0.5	-37.4	0.2
C=CCNCCOc1ccccc1-c1ccccc1	-28.1	86.9*	-1.1	-38.8	8.0
COc1ccccc1N1CCN(C2CCCN(S(=O)(=O)c3cccc(Cl)c3)C2)CC1 (stereo not given)	-26.8	53.3*	-2.8	-49.2	-0.9
COc1cc(Br)ccc1C1C(C(=O)Nc2ccc(C)cc2C)=C(C)Nc2nnnn21 (stereo not given)	19.6	/	/	/	-0.4
CC1CCCN(CCOCCOc2ccc(Cl)cc2Br)C1 (stereo not given)	-22.8	83.2*	-3.7	-5.6	0.6
CCN1C=C(Cc2ccccc2C)C2=C(C1)C(c1ccccc1C)C(C#N)=C(N)O2 (stereo not given)	-0.2	/	-0.4	-34.0	/
O=C(Nc1ccc(Br)cc1)c1ccc2ncsc2c1	-26.9	36.2*	1.0	-12.7	-0.2
CCCC(=O)Nc1ccc2oc(-c3cncc(Br)c3)nc2c1	7.7	39.0*	-1.1	-3.2	-0.2
O=C(Nc1cccc(F)c1)C1CCN(S(=O)(=O)c2ccc3[nH]c4c(c3c2)CCCCC4)CC1	4.5	/	/	/	/
COc1ccc(NC(=O)C(=O)NCCc2csc(-c3ccc(Cl)cc3)n2)cc1OC	0.5	/	/	/	-1.2
Cc1cc(C)c[n+](-c2nc3ccccc3nc2C(=C=[N-])C#N)c1	-2.1	34.3*!	-2.1	-2.3	1.1
N#CC1=C(N)NC(SCc2ccc(Br)cc2)=C(C#N)C12CCCCC2	/	/	4.2	-4.0	/
CCC1CN(C(=O)Nc2cccc3c2CCCC3)c2cc(Cl)ccc2O1 (stereo not given)	-1.7	/	/	/	-0.2
CCOc1ccc(N(C(=O)c2snc(C(N)=O)c2N)C(C)C(=O)NC2CCCCC2)cc1 (stereo not given)	/	17.8	5.7	-12.6	-2.9
CCN1CCN(c2sc(S(=O)(=O)CC)nc2S(=O)(=O)c2ccc(C)cc2)CC1	/	/	-1.6	-26.9	/
Cc1cccn2c(=O)c3cc(C#N)c(=O)n(Cc4cccnc4)c3nc12	1.0	40.6*	-0.3	-15.7	0.0
O=C(OCCCOC(=O)c1ccc([N+](=O)[O-])o1)c1ccc([N+](=O)[O-])o1	-0.4	-1.1	11.0	52.8*	3.6
CCOC(=O)N1CCN(C(=O)c2ccc(OCC)c(OCC)c2)CC1	1.1	32.7*	-4.7	-19.9	0.1
O=CNC1CCCc2c1[nH]c1ccc(Cl)cc21 (stereo not given)	5.1	-13.4	5.3	77.2*	2.3
Cc1cccn2c3c(c(=O)nc12)C(c1ccc(F)cc1)CC(=O)N3 (stereo not given)	7.1	/	/	/	0.2
Cc1cc(C)n2nc(C(=O)OCC(=O)Nc3ccc(Cl)cc3)nc2n1	/	/	0.6	0.0	/
SMILES	D2 PAM-1	D2 antagonist	D2 ag-1	D2 PAM-2	D2 ag-2
Nc1ccn([C@H]2CC[C@@H](CO)O2)c(=O)n1	5.2	37.3*!	-2.2	-3.5	-0.2
COc1ccc(N2CCN(CCC(N)=O)CC2)cc1	-8.1	-8.1	3.8	-7.5	-0.3
N#Cc1ccccc1COC(=O)c1ccc2c(c1)OCCO2	-4.1	30.7*	4.1	-20.8	0.5
O=C(NC1CCN(S(=O)(=O)c2ccc(F)cc2)CC1)c1ccco1	4.8	2.4	-4.5	-3.7	0.1
Cc1ccc(N(C(=O)c2snc(C(N)=O)c2N)C(C(=O)NC2CCCC2)c2ccncc2)cc1 (stereo not given)	-21.2	104.8*	-2.1	-1.1	0.2
O=c1[nH]cnc2nc(-c3ccccc3)c(-c3ccccc3)nc12	45.3*	-10.1	-2.4	-12.1	0.3
N/C(=N\OC(=O)c1cccc(Br)c1)c1ccc(Br)cc1	-5.4	7.1	13.3	100.5*	-0.5
Cc1ccc(Cl)cc1S(=O)(=O)N1CCC(C(=O)NC2CCN(Cc3ccccc3)CC2)CC1	-21.7	31.1*	-3.3	-16.1	2.7

From PubChem
